Test results published in the supplement of paper PMC11732987, “Enantioselective OTUD7B fragment discovery through chemoproteomics screening and high-throughput optimisation” (Communications Chemistry, 2025).

Key:
Assay in all cases: log2 ratio of Biotin-Ahx-Ub-VS probe labelling (fragment/DMSO); higher = less target engagement (more negative = stronger competition), active = hit call of the paper (q ≤ 0.05, log2 ratio ≤ -1)
Conditions in all cases: compound concentration: 200 uM; treatment time: 3 h
USP42 = target: T1, USP42 (UniProt Q9H9J4)
T1 sequence (whole entry): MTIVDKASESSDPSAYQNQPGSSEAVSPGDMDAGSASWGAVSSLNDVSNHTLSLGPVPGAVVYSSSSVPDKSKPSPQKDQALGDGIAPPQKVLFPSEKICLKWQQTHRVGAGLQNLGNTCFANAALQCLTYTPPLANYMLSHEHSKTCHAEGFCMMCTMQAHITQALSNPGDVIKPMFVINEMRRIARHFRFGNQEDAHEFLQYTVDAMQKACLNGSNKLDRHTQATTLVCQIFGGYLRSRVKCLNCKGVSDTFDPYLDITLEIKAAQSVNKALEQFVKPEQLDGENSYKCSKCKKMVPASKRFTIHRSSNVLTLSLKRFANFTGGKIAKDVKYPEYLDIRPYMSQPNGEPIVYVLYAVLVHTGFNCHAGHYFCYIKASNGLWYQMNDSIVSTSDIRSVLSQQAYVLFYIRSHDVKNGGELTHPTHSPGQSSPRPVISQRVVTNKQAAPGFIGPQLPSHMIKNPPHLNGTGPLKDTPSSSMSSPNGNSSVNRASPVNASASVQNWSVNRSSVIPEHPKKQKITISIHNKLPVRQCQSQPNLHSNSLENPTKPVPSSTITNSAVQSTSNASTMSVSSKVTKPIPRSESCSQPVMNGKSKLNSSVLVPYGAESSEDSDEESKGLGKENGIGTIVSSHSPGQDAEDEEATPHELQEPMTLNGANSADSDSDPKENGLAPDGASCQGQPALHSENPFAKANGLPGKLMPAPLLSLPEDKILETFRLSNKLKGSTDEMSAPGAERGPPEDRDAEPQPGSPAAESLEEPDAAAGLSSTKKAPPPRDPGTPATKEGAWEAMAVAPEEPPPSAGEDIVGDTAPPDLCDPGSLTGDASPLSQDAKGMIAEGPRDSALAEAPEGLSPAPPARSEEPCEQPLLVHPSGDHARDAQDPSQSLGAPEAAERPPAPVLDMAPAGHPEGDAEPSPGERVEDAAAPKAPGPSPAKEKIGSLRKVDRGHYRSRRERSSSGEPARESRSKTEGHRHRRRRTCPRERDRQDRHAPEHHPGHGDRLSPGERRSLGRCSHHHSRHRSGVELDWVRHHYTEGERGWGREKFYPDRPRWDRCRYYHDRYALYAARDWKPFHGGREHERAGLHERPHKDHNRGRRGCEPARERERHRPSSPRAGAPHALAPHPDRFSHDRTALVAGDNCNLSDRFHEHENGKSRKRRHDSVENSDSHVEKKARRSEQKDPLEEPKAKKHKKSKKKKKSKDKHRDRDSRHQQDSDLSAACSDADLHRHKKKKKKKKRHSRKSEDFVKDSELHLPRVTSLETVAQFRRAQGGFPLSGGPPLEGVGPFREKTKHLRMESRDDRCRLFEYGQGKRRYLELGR
Method in brief: (§1)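 The table lists average log2 ratios of fragment over vehicle, from an unpaired t-test on global-median-normalised Spectronaut label-free quantities. Proteins with ≥2 unique peptides were used. Samples were HEK293T lysate (495 µg) treated in triplicate with fragment at 200 µM or vehicle for 3 h, then with Biotin-Ahx-Ub-VS (0.5 µM final) for 1 h, with labelled DUBs NeutrAvidin-enriched and run by diaPASEF LC-MS/MS.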

USP46 = USP46 (UniProt P62068)
USP46, sequence (P62068 whole entry): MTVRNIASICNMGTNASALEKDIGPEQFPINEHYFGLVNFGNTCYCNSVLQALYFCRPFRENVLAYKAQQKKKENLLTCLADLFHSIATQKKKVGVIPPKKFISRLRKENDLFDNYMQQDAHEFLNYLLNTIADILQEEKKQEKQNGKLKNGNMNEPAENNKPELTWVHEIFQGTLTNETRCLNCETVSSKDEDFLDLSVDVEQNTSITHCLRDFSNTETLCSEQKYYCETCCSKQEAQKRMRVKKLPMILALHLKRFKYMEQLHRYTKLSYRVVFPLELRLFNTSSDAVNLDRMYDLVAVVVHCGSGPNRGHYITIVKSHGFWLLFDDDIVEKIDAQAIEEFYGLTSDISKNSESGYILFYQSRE
Method in brief: as §1

USP47 = target: T2, USP47 (UniProt Q96K76)
T2 sequence (whole entry): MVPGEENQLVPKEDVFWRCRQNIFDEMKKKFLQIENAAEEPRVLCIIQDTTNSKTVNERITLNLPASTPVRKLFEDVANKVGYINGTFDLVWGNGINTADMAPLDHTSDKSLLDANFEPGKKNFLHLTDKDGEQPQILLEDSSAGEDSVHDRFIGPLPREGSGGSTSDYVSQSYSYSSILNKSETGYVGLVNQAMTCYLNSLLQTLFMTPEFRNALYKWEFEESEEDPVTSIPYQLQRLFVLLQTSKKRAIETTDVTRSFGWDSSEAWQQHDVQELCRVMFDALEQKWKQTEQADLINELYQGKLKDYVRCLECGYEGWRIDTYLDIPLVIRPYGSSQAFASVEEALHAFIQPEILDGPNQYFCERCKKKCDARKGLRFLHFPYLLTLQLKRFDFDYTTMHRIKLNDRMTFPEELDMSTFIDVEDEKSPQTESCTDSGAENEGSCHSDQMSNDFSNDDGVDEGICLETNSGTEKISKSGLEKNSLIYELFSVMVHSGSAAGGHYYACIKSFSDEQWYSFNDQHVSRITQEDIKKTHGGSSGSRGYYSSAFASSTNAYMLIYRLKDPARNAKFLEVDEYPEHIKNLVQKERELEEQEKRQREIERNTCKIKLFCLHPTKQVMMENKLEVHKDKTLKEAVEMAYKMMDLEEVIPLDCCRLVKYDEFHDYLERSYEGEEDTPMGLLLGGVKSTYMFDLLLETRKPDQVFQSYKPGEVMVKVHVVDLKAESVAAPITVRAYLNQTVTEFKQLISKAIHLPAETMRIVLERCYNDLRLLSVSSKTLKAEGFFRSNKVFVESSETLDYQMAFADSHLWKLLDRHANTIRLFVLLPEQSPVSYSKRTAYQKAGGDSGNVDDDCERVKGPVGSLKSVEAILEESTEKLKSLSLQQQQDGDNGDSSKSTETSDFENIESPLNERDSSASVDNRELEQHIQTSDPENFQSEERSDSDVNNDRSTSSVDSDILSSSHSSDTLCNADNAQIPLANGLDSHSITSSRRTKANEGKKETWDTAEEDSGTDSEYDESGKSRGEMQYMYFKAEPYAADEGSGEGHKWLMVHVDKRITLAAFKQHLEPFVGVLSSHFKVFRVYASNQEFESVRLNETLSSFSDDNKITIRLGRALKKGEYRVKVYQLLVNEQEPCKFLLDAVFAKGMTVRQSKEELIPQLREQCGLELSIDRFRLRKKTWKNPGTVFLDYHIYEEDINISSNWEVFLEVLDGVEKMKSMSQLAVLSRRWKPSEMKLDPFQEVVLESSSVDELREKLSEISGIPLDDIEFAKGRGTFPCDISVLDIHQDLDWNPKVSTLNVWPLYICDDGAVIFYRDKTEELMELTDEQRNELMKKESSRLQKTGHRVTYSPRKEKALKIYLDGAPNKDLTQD
Method in brief: as §1

USP48 = target: T3, USP48 (UniProt Q86UV5)
T3 sequence (whole entry): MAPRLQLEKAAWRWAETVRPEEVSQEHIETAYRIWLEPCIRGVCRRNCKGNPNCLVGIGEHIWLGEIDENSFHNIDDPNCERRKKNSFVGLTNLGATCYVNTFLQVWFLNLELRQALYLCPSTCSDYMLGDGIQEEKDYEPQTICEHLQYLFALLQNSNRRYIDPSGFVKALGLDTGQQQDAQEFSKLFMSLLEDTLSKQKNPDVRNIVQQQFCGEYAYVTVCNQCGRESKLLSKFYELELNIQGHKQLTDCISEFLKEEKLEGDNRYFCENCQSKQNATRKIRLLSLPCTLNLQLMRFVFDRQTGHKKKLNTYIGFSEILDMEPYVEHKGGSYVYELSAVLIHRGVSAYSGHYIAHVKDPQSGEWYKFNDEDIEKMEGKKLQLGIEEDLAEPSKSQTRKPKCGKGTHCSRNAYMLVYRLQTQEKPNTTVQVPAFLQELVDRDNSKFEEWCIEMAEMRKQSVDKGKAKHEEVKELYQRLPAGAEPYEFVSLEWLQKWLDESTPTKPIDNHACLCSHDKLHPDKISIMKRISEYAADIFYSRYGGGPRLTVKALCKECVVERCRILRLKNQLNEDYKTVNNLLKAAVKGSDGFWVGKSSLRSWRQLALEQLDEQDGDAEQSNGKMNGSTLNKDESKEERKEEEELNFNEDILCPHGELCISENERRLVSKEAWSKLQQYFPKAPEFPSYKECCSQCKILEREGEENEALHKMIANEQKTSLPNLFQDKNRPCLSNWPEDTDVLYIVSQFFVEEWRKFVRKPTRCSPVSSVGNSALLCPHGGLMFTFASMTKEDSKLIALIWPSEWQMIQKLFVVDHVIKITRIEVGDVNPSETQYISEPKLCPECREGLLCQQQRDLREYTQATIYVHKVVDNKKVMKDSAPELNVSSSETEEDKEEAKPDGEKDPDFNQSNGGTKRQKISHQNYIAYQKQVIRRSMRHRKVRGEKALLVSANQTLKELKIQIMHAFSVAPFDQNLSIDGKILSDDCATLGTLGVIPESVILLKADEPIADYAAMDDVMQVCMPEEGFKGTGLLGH
Method in brief: as §1

USP5 = target: T4, USP5 (UniProt P45974)
T4 sequence (whole entry): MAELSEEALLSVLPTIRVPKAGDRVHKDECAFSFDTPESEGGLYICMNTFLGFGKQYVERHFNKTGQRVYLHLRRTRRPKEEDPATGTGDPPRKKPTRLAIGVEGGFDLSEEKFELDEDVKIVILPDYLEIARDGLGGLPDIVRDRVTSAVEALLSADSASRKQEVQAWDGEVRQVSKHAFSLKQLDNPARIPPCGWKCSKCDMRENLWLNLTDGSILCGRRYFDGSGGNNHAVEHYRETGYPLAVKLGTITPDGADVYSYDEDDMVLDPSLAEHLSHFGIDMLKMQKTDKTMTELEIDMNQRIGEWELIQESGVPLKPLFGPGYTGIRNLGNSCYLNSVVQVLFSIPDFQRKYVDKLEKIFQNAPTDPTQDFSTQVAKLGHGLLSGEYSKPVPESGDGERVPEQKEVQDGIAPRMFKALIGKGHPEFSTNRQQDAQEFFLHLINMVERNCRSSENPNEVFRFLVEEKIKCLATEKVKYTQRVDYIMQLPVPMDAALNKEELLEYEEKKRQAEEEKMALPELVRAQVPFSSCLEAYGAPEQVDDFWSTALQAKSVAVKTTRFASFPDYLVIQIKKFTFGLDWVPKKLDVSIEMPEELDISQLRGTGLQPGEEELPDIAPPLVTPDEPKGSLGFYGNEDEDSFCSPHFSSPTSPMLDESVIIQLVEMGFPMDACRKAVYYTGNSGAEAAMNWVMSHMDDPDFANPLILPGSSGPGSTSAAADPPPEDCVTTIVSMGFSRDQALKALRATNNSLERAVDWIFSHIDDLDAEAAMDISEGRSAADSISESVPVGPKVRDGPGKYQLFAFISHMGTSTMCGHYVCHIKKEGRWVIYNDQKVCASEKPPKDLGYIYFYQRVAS
Method in brief: as §1

USP54 = USP54 (UniProt Q70EL1)
USP54, sequence (Q70EL1 whole entry): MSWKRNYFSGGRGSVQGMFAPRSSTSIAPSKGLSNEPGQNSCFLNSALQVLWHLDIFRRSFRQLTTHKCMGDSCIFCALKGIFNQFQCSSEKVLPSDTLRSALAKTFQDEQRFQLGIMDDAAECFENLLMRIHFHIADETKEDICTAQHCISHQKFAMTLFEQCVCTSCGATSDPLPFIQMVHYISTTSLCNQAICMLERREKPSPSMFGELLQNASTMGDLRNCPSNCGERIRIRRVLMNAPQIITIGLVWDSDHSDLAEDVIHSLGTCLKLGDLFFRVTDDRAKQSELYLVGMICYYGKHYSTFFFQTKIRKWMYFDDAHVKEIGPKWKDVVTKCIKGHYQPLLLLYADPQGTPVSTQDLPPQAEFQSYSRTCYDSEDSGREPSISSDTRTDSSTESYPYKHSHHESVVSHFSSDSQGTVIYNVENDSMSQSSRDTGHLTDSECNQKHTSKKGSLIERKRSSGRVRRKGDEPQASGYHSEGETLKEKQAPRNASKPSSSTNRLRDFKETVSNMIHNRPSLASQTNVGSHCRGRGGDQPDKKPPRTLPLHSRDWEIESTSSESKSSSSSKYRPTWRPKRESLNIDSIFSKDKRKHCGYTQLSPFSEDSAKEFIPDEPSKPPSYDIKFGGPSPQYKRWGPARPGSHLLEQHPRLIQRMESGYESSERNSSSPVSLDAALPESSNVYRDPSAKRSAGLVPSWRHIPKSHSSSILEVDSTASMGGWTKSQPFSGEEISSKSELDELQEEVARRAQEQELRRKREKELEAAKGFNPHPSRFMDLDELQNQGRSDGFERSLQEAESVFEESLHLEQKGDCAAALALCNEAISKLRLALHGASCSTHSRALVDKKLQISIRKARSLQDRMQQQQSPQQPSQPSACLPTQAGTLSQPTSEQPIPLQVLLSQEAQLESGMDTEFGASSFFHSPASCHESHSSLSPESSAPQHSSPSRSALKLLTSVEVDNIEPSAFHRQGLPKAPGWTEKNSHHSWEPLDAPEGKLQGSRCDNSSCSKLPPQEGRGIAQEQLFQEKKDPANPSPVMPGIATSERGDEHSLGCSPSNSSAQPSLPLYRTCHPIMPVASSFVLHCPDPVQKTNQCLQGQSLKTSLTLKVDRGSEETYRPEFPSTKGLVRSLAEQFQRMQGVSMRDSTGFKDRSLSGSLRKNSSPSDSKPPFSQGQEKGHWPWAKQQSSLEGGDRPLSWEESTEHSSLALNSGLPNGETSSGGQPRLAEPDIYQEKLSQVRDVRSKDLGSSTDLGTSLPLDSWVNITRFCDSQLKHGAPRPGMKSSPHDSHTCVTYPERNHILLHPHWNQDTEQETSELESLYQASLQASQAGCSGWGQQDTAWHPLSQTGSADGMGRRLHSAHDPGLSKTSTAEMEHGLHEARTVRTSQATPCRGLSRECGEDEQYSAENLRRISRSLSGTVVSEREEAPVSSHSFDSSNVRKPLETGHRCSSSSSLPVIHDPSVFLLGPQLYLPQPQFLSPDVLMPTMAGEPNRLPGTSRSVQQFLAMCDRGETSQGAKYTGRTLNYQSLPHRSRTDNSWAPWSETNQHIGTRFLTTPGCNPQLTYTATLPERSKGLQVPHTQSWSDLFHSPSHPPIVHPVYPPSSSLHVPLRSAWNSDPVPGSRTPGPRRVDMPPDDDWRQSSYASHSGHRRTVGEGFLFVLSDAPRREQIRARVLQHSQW
Method in brief: as §1

USP7 = USP7 (UniProt Q93009)
USP7, sequence (Q93009 whole entry, looked up): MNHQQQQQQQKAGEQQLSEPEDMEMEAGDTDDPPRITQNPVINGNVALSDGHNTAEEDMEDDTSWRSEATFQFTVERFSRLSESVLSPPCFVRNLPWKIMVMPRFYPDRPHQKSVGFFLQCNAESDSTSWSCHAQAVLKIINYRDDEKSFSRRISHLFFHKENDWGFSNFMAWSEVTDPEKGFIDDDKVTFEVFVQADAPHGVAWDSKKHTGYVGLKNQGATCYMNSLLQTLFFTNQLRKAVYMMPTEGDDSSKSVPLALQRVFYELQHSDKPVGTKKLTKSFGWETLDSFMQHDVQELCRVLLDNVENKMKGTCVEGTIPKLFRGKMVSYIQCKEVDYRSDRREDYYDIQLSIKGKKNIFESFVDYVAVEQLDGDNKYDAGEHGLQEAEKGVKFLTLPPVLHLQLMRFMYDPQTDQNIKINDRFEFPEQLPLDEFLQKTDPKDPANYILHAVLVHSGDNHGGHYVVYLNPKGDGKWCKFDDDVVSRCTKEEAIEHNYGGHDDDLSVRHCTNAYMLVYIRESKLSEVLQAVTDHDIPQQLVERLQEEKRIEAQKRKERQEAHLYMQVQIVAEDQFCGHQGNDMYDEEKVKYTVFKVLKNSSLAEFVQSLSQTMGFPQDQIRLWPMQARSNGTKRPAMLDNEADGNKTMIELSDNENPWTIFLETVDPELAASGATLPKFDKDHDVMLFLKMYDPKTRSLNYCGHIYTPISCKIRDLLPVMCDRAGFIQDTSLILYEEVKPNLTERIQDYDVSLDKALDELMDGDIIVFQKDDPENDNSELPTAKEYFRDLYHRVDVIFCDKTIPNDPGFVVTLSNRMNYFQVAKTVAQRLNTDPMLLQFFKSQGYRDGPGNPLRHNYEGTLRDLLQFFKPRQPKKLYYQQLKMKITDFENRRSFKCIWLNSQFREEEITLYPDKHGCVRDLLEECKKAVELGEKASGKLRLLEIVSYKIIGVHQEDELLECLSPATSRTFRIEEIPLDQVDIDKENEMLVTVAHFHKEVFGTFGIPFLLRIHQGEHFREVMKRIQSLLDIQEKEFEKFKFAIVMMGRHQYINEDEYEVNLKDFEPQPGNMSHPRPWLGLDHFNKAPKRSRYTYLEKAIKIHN
Method in brief: as §1

USP8 = target: T5, USP8 (UniProt P40818)
T5 sequence (whole entry): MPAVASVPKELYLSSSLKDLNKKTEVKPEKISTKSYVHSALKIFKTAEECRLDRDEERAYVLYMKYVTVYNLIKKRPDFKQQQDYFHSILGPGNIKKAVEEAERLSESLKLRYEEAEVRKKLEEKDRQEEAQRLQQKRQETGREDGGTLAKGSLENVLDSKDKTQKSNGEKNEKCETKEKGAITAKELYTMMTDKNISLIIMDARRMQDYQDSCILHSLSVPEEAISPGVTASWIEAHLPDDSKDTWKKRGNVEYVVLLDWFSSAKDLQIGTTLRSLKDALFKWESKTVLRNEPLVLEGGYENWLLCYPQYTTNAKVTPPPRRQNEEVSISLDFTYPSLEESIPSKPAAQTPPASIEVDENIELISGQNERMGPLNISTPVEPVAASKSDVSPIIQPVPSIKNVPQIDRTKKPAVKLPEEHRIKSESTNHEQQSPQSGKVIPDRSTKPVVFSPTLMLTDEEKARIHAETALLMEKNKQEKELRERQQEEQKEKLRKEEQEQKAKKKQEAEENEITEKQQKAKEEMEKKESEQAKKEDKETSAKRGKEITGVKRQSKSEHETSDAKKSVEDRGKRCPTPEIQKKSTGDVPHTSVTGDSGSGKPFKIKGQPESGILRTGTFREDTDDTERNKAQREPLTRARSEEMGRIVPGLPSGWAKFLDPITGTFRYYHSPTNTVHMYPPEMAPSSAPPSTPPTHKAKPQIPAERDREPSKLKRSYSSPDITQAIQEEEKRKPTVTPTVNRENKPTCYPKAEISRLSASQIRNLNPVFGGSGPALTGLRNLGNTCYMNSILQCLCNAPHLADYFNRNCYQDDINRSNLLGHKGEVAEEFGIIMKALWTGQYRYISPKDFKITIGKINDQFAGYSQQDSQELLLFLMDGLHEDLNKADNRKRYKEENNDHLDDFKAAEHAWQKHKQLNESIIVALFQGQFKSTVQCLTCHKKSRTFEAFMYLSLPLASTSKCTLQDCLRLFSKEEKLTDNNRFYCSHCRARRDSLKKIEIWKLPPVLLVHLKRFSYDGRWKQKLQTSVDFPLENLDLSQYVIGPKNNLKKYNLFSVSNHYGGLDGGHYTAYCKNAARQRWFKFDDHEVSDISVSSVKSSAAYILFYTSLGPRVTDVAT
Method in brief: as §1

USP9X = USP9X (UniProt Q93008)
Method in brief: as §1

UniProt O00487 = target: UniProt O00487
UniProt O00487, sequence (O00487 whole entry): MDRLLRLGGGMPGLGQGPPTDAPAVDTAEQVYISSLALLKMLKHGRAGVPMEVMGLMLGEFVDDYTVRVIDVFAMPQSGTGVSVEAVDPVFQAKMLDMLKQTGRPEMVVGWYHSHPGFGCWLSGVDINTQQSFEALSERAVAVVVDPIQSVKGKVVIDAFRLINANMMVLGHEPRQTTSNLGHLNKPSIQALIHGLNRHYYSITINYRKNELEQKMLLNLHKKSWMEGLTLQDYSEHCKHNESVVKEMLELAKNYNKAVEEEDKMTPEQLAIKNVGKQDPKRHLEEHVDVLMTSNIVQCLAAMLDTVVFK
Method in brief: as §1

Measured: log2 ratio of Biotin-Ahx-Ub-VS probe labelling

Cc1ncsc1CCNC(=O)CCl
inactive: USP42 0.0552 | USP46 0.359 | USP47 0.687 | USP48 0.00776 | USP5 0.325 | USP54 0.227 | USP7 0.0797 | USP8 0.298 | USP9X -0.0257 | UniProt O00487 0.339
